The full list was thinned out, with hits kept by preference.
Giardia FBPA inh: blocks Giardia fructose-bisphosphate aldolase activity | A8B2U2 | purified Giardia FBPA | Potency, µM (series often up to 59.6 µM), without a hit: at the top dose activity, negative = inhibition, actives largely listed as inhibitors | actives 0.71% (n = 290,000) | AID 2451; further: potency means the concentration at half of the fitted maximal effect; on the % scale 0 is the no-effect control and ±100 the full control effect; nearly all actives have a fitted effect of over 55% in size
Target sequence (A8B2U2 whole entry, looked up): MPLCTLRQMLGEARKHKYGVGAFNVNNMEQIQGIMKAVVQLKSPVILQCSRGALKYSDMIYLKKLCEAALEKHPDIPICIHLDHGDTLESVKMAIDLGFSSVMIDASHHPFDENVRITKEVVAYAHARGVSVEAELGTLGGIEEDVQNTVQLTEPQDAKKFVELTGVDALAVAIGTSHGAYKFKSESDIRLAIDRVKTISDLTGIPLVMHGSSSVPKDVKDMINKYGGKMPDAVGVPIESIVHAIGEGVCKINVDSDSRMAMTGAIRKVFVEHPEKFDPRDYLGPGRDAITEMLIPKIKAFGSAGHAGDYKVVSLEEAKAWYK
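40 nM FBPA preincubated 10 min at RT with compound (up to 57.5 uM final), then substrate plus GAPDH/TPI/NAD/arsenate coupling and diaphorase/resazurin added. Fluorescence read after 20 min at RT, 525/598 nm.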
LmPK inh: LmPK (Leishmania mexicana) enzyme inhibition | Q27686 | purified LmPK, Kinase-Glo ATP luminescence, 1 h | Potency, µM (doses to about 57.5 µM), inactives show at the top dose activity change, negative = inhibition, usual class: inhibitors | actives 0.37% (n = 290,000) | AID 1721; further: potency means the concentration at half of the fitted maximal effect; on the % scale 0 is the no-effect control and ±100 the full control effect
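Purified LmPK (0.1 nM) converted ADP (0.1 mM) to ATP with PEP (0.5 mM) in imidazole buffer pH 7.2 with KCl and MgCl2, 1 h at room temperature. ATP was read by Kinase-Glo luminescence; data normalized to uninhibited and no-enzyme controls.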
RE007 growth inh: less growth of the S. pombe RE007 Vpr strain | S. pombe RE007 Vpr strain, BacTiter-Glo ATP luminescence, 24 h | Potency, µM (top dose mostly 92.2 µM), for inactives: top-dose activity change, negative = less growth, usual class: inhibitors | actives 0.21% (n = 360,000); active means well fitted falling curve with a large enough effect; inconclusive means small, poorly fitted or top-dose-only effect; inactive means no such curve, though single readings can be large or run the other way; further: potency means the concentration at half of the fitted maximal effect; on the % scale 0 is the no-effect control and ±100 the full control effect; nearly all actives have a fitted effect of over 50% in size
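Fission yeast RE007 carrying one integrated HIV-1 vpr copy, seeded at OD 0.01 in PMG+AL medium with 23 nL pinned compound. Grown 24 h at 30 degrees; viability read by BacTiter-Glo luminescence after 5 min.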
CHX counter: counter-screen hit for Shiga toxin inhibitors, cycloheximide; cell reporter, cycloheximide protein synthesis inhibition counterscreen; max response, %; actives 12% (n = 300,000); in the data active means max response mostly above about 13%, no sharp cut-off; inactive means mostly below about 14%; further: read at 38.3 µM for the half of the compounds with a filed dose; 0% is about no effect
Tb PYK inh: blocks Trypanosoma brucei pyruvate kinase; Q57TT1; TbPYK enzyme, Kinase-Glo Plus ATP luminescence, 45 min; Potency, µM (top dose mostly 76.8 µM), for inactives: at the top dose activity, negative = inhibition, hits mostly inhibitors; actives 0.12% (n = 410,000); further: potency means the concentration at half of the fitted maximal effect; on the % scale 0 is the no-effect control and ±100 the full control effect; nearly all actives have a fitted effect of over 50% in size
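Quantitative HTS: titrated library compounds versus trypanosomal pyruvate kinase in TEA buffer (pH 7.2) containing KCl, MgCl2, BSA and Tween-20. Reactions were initiated with ADP, 130 uM final. Kinase-Glo Plus luminescence was read after 45 min at RT.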
Shiga inhibitor: blocks Shiga toxin action in Vero cells | actives 9.2% (n = 290,000) | Vero cells, Shiga toxin protein synthesis inhibition reporter | inhibition, % at 38.7 µM; in the data active means inhibition mostly above about 28%, no sharp cut-off; inactive means mostly below about 43%; further: 0% is about no effect
* hit, by the source's call; [ ] = dose if it differs, or a comment. Unless noted, the call rests on the fitted dose curve; in most records, active means well fitted curve in the direction sought with a large enough effect; inconclusive means small, poorly fitted or top-dose-only effect, or another doubt; inactive means no such curve, though single readings can be large; an effect the other way counts as inactive or inconclusive.

Results for Cc1cc(-n2c(C)cc(C(=O)CSc3nnnn3-c3ccccc3)c2C)no1 ?
Giardia FBPA inh: 3%; LmPK inh: 1%; RE007 growth inh: 40%; CHX counter: 5; Tb PYK inh: 0%; Shiga inhibitor: 8

What do the screens show for `Cc1cc(=O)oc2cc3oc(=O)cc(C)c3cc12`?
Giardia FBPA inh: -15%; LmPK inh: 4%; RE007 growth inh: 1%; CHX counter: 1; Tb PYK inh: 2%

Results for COc1cccc(Nc2ncc3nc(-c4cccs4)c(=O)n(C[C@H]4CCCO4)c3n2)c1 ?
Giardia FBPA inh: -12%

Results for CCc1ccc(Nc2n[n+](-c3ccccc3)c(-c3c(Cl)cccc3Cl)s2)cc1 ?
Giardia FBPA inh: inconclusive; LmPK inh: 3%; RE007 growth inh: -17%; CHX counter: 0; Tb PYK inh: -2%; Shiga inhibitor: -1

What do the screens show for `COc1ccc(/C=N/N2CCOCC2)cc1COc1ccc(Cl)cc1`?
Giardia FBPA inh: 0%; LmPK inh: 1%; RE007 growth inh: -4%; CHX counter: 4; Tb PYK inh: 1%; Shiga inhibitor: 0

Results for O=C(N/N=C/c1cn(CC(=O)N2CCOCC2)c2ccccc12)c1cccnc1 ?
Giardia FBPA inh: 2%; LmPK inh: -7%; RE007 growth inh: -7%; CHX counter: 21*; Tb PYK inh: -5%; Shiga inhibitor: 20

What do the screens show for `O=C(Nc1ccccc1)N1CCN(c2nc3ccccc3s2)CC1`?
Giardia FBPA inh: -3%; LmPK inh: 3%; RE007 growth inh: 1%; CHX counter: 27*; Tb PYK inh: 3%; Shiga inhibitor: 0

How did CCOC(=O)N1CCN(CC(=O)Nc2nc3ccccc3s2)CC1 do in these assays?
Giardia FBPA inh: inconclusive; LmPK inh: 0%; RE007 growth inh: -6%; CHX counter: -2; Tb PYK inh: -16%

Results for O=C(N/N=C\C=C\c1ccc2c(c1)OCO2)c1ccc(F)cc1 ?
Giardia FBPA inh: 11%; LmPK inh: -3%; RE007 growth inh: 6%; CHX counter: 20; Tb PYK inh: -2%; Shiga inhibitor: 46

How did CCC(C)(NC(=O)c1ccc2c(c1)OCO2)C(=O)NC1CCCCC1 (configuration not stated) do in these assays?
Giardia FBPA inh: 4%; LmPK inh: 0%; RE007 growth inh: 21%; CHX counter: -3; Tb PYK inh: 29%; Shiga inhibitor: -7

Results for C/C(=N\NC(=O)c1cccc(C)c1O)c1ccc(NC(=O)Cc2ccccc2)cc1 ?
LmPK inh: -2%; RE007 growth inh: -22%; CHX counter: 39*; Tb PYK inh: 3%; Shiga inhibitor: 45*

What do the screens show for `CC(C)c1cc(C(=O)N/N=C/c2c[nH]c3ccccc23)n[nH]1`?
Giardia FBPA inh: 4%; LmPK inh: -2%; RE007 growth inh: 2%; CHX counter: 17*; Tb PYK inh: 0%; Shiga inhibitor: 53*

How did COc1ccc(/C=C/C(=O)Nc2cc(=O)n(C)c(=O)n2C)cc1 do in these assays?
Giardia FBPA inh: 4%; LmPK inh: -3%; RE007 growth inh: 14%; CHX counter: 31*; Tb PYK inh: -1%; Shiga inhibitor: 21

What do the screens show for `N/C(=N\OC(=O)Nc1ccccc1)c1ncc([N+](=O)[O-])s1`?
Giardia FBPA inh: 0%; LmPK inh: 6%; RE007 growth inh: -7%; CHX counter: 28*; Tb PYK inh: -16%; Shiga inhibitor: 44

Results for COc1cc(/C=N/N=C2/NC(=O)C(Cc3ccccc3)S2)ccc1O (configuration not stated) ?
Giardia FBPA inh: 1%; LmPK inh: -3%; RE007 growth inh: -8%; CHX counter: 33*; Tb PYK inh: 13%; Shiga inhibitor: 99*

What do the screens show for `Cc1ccc(-c2csc(NC(=O)c3ccno3)n2)cc1`?
Giardia FBPA inh: -19%; LmPK inh: 8%; RE007 growth inh: inconclusive; CHX counter: 22*; Tb PYK inh: 8%; Shiga inhibitor: 21

What do the screens show for `Cc1ccc(Nc2nnc(SCC(=O)NCCN3C(=O)CSC3=O)s2)cc1C`?
Giardia FBPA inh: -5%; LmPK inh: inconclusive; RE007 growth inh: -13%; CHX counter: 15*; Tb PYK inh: 0%; Shiga inhibitor: active

What do the screens show for `Cc1ccc(/C=C/C(=O)NCc2ccc(S(N)(=O)=O)cc2)o1`?
Giardia FBPA inh: -20%; LmPK inh: -2%; RE007 growth inh: -6%; CHX counter: -4; Tb PYK inh: 10µM*; Shiga inhibitor: -5

Results for Cc1cccc(NC(=S)N=Nc2c(O)n(CN3CCOCC3)c3ccccc23)c1C ?
Giardia FBPA inh: 4%; LmPK inh: 7%; RE007 growth inh: inconclusive; CHX counter: 1; Tb PYK inh: 4%; Shiga inhibitor: -7

Results for COc1cccc(NC(=O)N2CCCC2C(=O)Nc2cc(C)ccc2OC)c1 (configuration not stated) ?
Giardia FBPA inh: 9%; LmPK inh: -6%; RE007 growth inh: 0%; CHX counter: -3; Tb PYK inh: 1%; Shiga inhibitor: -7

How did COc1ccccc1Nc1nc(-c2sc(NC(=O)c3cccc(Cl)c3)nc2C)cs1 do in these assays?
Giardia FBPA inh: -10%; LmPK inh: -3%; CHX counter: 14*; Shiga inhibitor: 10

What do the screens show for `Cn1cc(Br)c(C(=O)NNC(=O)c2ccccc2)n1`?
Giardia FBPA inh: 0%; LmPK inh: -7%; RE007 growth inh: 8%; CHX counter: 1; Tb PYK inh: -6%; Shiga inhibitor: -1

How did COc1ccccc1CCNC(=O)Cc1c(C)c2cc3c(C)coc3cc2oc1=O do in these assays?
Tb PYK inh: -4%

How did Cc1nc(SCc2ccc(Cl)cc2)ncc1C(=O)O do in these assays?
Giardia FBPA inh: 14%; LmPK inh: 0%; RE007 growth inh: 3%; CHX counter: 14; Tb PYK inh: -19%; Shiga inhibitor: 60*

What do the screens show for `O=C(OCC(=O)N1CCCCC1)c1cc2ccccc2cc1O`?
Giardia FBPA inh: -1%; LmPK inh: -3%; RE007 growth inh: -30%; CHX counter: 24*; Tb PYK inh: -10%; Shiga inhibitor: 48

How did Clc1ccc(-c2ncc3ccccn23)cc1 do in these assays?
Giardia FBPA inh: 0%; LmPK inh: 12%; RE007 growth inh: -8%; CHX counter: 4; Tb PYK inh: 5%; Shiga inhibitor: 34

Results for COc1ccc(NC(=O)c2ccc(Cn3cc(Cl)cn3)cc2)cc1 ?
Giardia FBPA inh: -1%; LmPK inh: -4%; RE007 growth inh: -2%; CHX counter: -5; Tb PYK inh: 1%; Shiga inhibitor: -4

How did COC(=O)CNC(=O)C1(C)C=CCN1C(=O)c1ccccc1 (configuration not stated) do in these assays?
Giardia FBPA inh: 5%; LmPK inh: -2%; RE007 growth inh: -7%; CHX counter: 40*; Tb PYK inh: -4%; Shiga inhibitor: 94*

Results for Clc1ccccc1-c1nc(-c2ccccc2)n[nH]1 ?
Giardia FBPA inh: -1%; LmPK inh: -24%; RE007 growth inh: inconclusive; CHX counter: 53*; Tb PYK inh: 4%; Shiga inhibitor: 125*

Assay outcomes as filed in PubChem.
